Test results from the supplement of paper PMC8728848.
The sample as a whole holds a higher share of the strongest signals than the screen did.

Assays:
Test in all cases: glycan array binding signal (z-score within array); higher = stronger binding
Details in all cases: glycan notation: IUPAC condensed, linker removed
[1] = molecular target: Fuc(a1-2)Gal(b1-4)[Fuc(a1-3)]GlcNAc(b1-3)GalNAc
Procedure, shortened: (§1)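 Glycan array data came from 3228 arrays in the Consortium for Functional Glycomics database, and only arrays with an available protein sequence were kept. Glycan names were put into IUPAC-condensed notation, and columns mapping to the same glycan were averaged. The binding signal is a within-array Z-score, averaged across arrays of one protein sequence run at different concentrations or buffers and across linkers. A negative Z-score can be read as non-binding.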

[2] = molecular target: Fuc(a1-2)Gal6S(b1-3)GlcNAc6S
Procedure, shortened: as §1

Fuc(a1-2)Gal6S(b1-4)Glc = molecular target: Fuc(a1-2)Gal6S(b1-4)Glc
Procedure, shortened: as §1

[3] = molecular target: Fuc(a1-2)[Gal(a1-3)]Gal(b1-3)GlcNAc(b1-2)Man(a1-3)[Fuc(a1-2)[Gal(a1-3)]Gal(b1-3)GlcNAc(b1-2)Man(a1-6)]Man(b1-4)GlcNAc(b1-4)GlcNAc
Procedure, shortened: as §1

[4] = molecular target: Fuc(a1-2)[Gal(a1-3)]Gal(b1-3)GlcNAc(b1-3)GalNAc
Procedure, shortened: as §1

[5] = molecular target: Fuc(a1-3)[Gal(b1-4)]GlcNAc
Procedure, shortened: as §1

[6] = molecular target: Fuc(a1-3)[Gal(b1-4)]GlcNAc(b1-2)Man
Procedure, shortened: as §1

[7] = molecular target: Fuc(a1-3)[Gal(b1-4)]GlcNAc(b1-2)Man(a1-3)[Fuc(a1-3)[Gal(b1-4)]GlcNAc(b1-2)Man(a1-6)]Man(b1-4)GlcNAc(b1-4)GlcNAc
Procedure, shortened: as §1

[8] = molecular target: Fuc(a1-3)[Gal3S(b1-4)]GlcNAc
Procedure, shortened: as §1

[9] = molecular target: Fuc(a1-3)[GalNAc(b1-4)]GlcNAc
Procedure, shortened: as §1

[10] = molecular target: Gal(a1-3)Gal(b1-3)[Fuc(a1-4)]GlcNAc(b1-2)Man(a1-3)[Gal(a1-3)Gal(b1-3)[Fuc(a1-4)]GlcNAc(b1-2)Man(a1-6)]Man(b1-4)GlcNAc(b1-4)GlcNAc
Procedure, shortened: as §1

Gal(a1-3)Gal(b1-4)GlcNAc = molecular target: Gal(a1-3)Gal(b1-4)GlcNAc
Procedure, shortened: as §1

[11] = molecular target: Gal(b1-3)GlcNAc(b1-2)Man(a1-3)[GlcNAc(b1-4)][Gal(b1-3)GlcNAc(b1-2)Man(a1-6)]Man(b1-4)GlcNAc(b1-4)GlcNAc
Procedure, shortened: as §1

[12] = molecular target: Gal(b1-3)GlcNAc(b1-3)GalNAc
Procedure, shortened: as §1

[13] = molecular target: Gal(b1-4)GlcNAc(b1-3)Gal(b1-3)GlcNAc
Procedure, shortened: as §1

[14] = molecular target: Gal(b1-4)GlcNAc(b1-3)Gal(b1-4)GlcNAc(b1-2)Man(a1-3)[Gal(b1-4)GlcNAc(b1-3)Gal(b1-4)GlcNAc(b1-2)Man(a1-6)]Man(b1-4)GlcNAc(b1-4)GlcNAc
Procedure, shortened: as §1

[15] = molecular target: Gal(b1-4)GlcNAc(b1-3)Gal(b1-4)GlcNAc(b1-3)Gal(b1-4)GlcNAc
Procedure, shortened: as §1

[16] = molecular target: Gal(b1-4)GlcNAc(b1-3)Gal(b1-4)GlcNAc(b1-3)Gal(b1-4)GlcNAc(b1-2)Man(a1-3)[Gal(b1-4)GlcNAc(b1-3)Gal(b1-4)GlcNAc(b1-3)Gal(b1-4)GlcNAc(b1-2)Man(a1-6)]Man(b1-4)GlcNAc(b1-4)GlcNAc
Procedure, shortened: as §1

[17] = molecular target: Gal(b1-4)GlcNAc(b1-3)Gal(b1-4)GlcNAc(b1-3)[Gal(b1-4)GlcNAc(b1-3)Gal(b1-4)GlcNAc(b1-6)]GalNAc
Procedure, shortened: as §1

Gal3S6S(b1-4)GlcNAc6S = molecular target: Gal3S6S(b1-4)GlcNAc6S
Procedure, shortened: as §1

Gal4S(b1-4)GlcNAc = molecular target: Gal4S(b1-4)GlcNAc
Procedure, shortened: as §1

Gal4S6S(b1-4)GlcNAc = molecular target: Gal4S6S(b1-4)GlcNAc
Procedure, shortened: as §1

Gal6S(b1-3)GlcNAc6S = molecular target: Gal6S(b1-3)GlcNAc6S
Procedure, shortened: as §1

Gal6S(b1-4)GlcNAc6S = molecular target: Gal6S(b1-4)GlcNAc6S
Procedure, shortened: as §1

[18] = molecular target: GalNAc(a1-3)GalNAc(a1-3)Gal(a1-4)Gal(b1-4)GlcNAc
Procedure, shortened: as §1

GalNAc3S(b1-4)GlcNAc = molecular target: GalNAc3S(b1-4)GlcNAc
Procedure, shortened: as §1

GalNAc4S6S(b1-4)GlcNAc = molecular target: GalNAc4S6S(b1-4)GlcNAc
Procedure, shortened: as §1

[19] = molecular target: GlcNAc(b1-2)[GlcNAc(b1-6)]Man(a1-6)[GlcNAc(b1-2)Man(a1-3)]Man(b1-4)GlcNAc(b1-4)[Fuc(a1-6)]GlcNAc
Procedure, shortened: as §1

[20] = molecular target: GlcNAc(b1-3)Gal(b1-3)GalNAc
Procedure, shortened: as §1

[21] = molecular target: GlcNAc(b1-3)Gal(b1-4)GlcNAc(b1-2)Man(a1-3)[GlcNAc(b1-3)Gal(b1-4)GlcNAc(b1-2)Man(a1-6)]Man(b1-4)GlcNAc(b1-4)GlcNAc
Procedure, shortened: as §1

B1: Pbx2 (Cryptococcus neoformans) (protein)
chain: AVSPLPSSTELVFYSQKRRRRRICSTATGSLSTPDPTRMTSDPYKRVGMRFSSVPRLLITFLSLLLLVSAAPPCVRFADYDSINQMFIDGGPGTKVLLCPNRLYRLSGPIIFTAADQEIATYGYPTGSERAVLRVEGRNTATAIQGDCRRCARVSVKNLVVDGNRKKLGRMRDFQLATGLVVLGGNEGQSIQNSWIKNPRGFTAIHIREGDKLQCSGARVEKNEIGPVGEEYDPEKDGDDPEMSPLGRPLADGVSIACRDSFIRDNTFRDNTDAAIVVYCSPGTLIHANHIFAQSLSAMAGILMVDSTPFNGDYTGTVVRSNIIDAVSRTIRVGIGIGPTVWSDDTETILTGGSVIGNGLKGRYMGYGIAAAGLKQWTIKDNWDEAKHEGRKSARCFDEPVNPDPIGLLYNRPTMEDCTVQSGFADHDFQYLVCIDGLYDKTNPPKHDPAPLAHDPSPTNAQEDNTVQQDGGDSKSKSIEQPREASDIEAEPSVEKMFSTGSEMMDDVLEHSHQRMHEVIDHLSRRIDILGAASAGKGSGDSKISEVLDPAMSSHLEKLQRKIEHLEFSLRSQIETAIQLRSAIQGWDQEMALVTDWEYDILLDVRHKLELSSYPHDQPLDPRLMRGQSYLNNEAVLVDDHSHPSLEGENLRAMSDRARLNANEEA
What does the source list for B1?
glycan array binding signal (z-score) [1]: 5.82; glycan array binding signal (z-score) [2]: 3.8; glycan array binding signal (z-score) (Fuc(a1-2)Gal6S(b1-4)Glc): -0.497; glycan array binding signal (z-score) [3]: -0.446; glycan array binding signal (z-score) [4]: -0.12; glycan array binding signal (z-score) [5]: -0.094; glycan array binding signal (z-score) [6]: -0.041; glycan array binding signal (z-score) [7]: 0.271; glycan array binding signal (z-score) [8]: 0.057; glycan array binding signal (z-score) [9]: -0.291; glycan array binding signal (z-score) [10]: -0.392; glycan array binding signal (z-score) (Gal(a1-3)Gal(b1-4)GlcNAc): -0.346; glycan array binding signal (z-score) [11]: 0.625; glycan array binding signal (z-score) [12]: 0.091; glycan array binding signal (z-score) [13]: -0.114; glycan array binding signal (z-score) [14]: 4.98; glycan array binding signal (z-score) [15]: 0.154; glycan array binding signal (z-score) [16]: 4.44; glycan array binding signal (z-score) [17]: 2.83; glycan array binding signal (z-score) (Gal3S6S(b1-4)GlcNAc6S): 6.21; glycan array binding signal (z-score) (Gal4S(b1-4)GlcNAc): -0.339; glycan array binding signal (z-score) (Gal4S6S(b1-4)GlcNAc): 2.65; glycan array binding signal (z-score) (Gal6S(b1-3)GlcNAc6S): 3.95; glycan array binding signal (z-score) (Gal6S(b1-4)GlcNAc6S): 2.56; glycan array binding signal (z-score) [18]: 0.168; glycan array binding signal (z-score) (GalNAc3S(b1-4)GlcNAc): -0.522; glycan array binding signal (z-score) (GalNAc4S6S(b1-4)GlcNAc): 6.54; glycan array binding signal (z-score) [19]: -0.377; glycan array binding signal (z-score) [20]: -0.436; glycan array binding signal (z-score) [21]: -0.424
